# Entries with a potency or affinity are not part of this list. Calls of active or inactive are those of the source. No rule for the calls is given here.
# Experiment: HIV-1 Env-mediated cell fusion inhibitors, dose response, CCR5-tropic Env (AID 2279)
# Settings: CCR5-tropic HIV-1 Env, reporter read-out; series mostly up to 50 µM
row,Compound,outcome
1,Cc1noc(NS(=O)(=O)c2ccc(NC(=O)Nc3ccc(Cl)c(Cl)c3)cc2)c1C,inactive
2,CCS(=O)(=O)C1=NN2C(=N)/C(=C\c3ccc(OCCOc4cccc(OC)c4)c(OC)c3)C(=O)N=C2S1,inactive
3,CCCCCOc1ccc(C2C(C(=O)c3ccc(C)o3)=C(O)C(=O)N2c2cc(C)on2)cc1 (stereo not given),inactive
4,COc1ccc(-c2cc(-c3ccc(Cl)cc3)c(C#N)c(SCC(=O)O)n2)cc1,inactive
5,Cc1cc(N2C(=O)C(O)=C(C(=O)c3ccc(C)o3)C2c2cccc(Oc3ccccc3)c2)no1 (stereo not given),inactive
6,Cc1ccc2nc(N3C(=O)C(O)=C(C(=O)c4ccco4)C3c3cccc(O)c3)sc2c1 (stereo not given),inactive
7,N=C1/C(=C/c2ccc(-c3cccc(C(=O)O)c3)o2)C(=O)N=C2SC=C(c3ccccc3)N12,inactive
8,CSc1ccc(C(c2c(C(=O)O)[nH]c3ccccc23)c2c(C(=O)O)[nH]c3ccccc23)cc1,inactive
9,O=C(N/N=C/c1cc(Cl)cc([N+](=O)[O-])c1O)c1ccccc1NS(=O)(=O)c1cccs1,inactive
10,CCOC(=O)c1sc(N2C(=O)C(O)=C(C(=O)c3ccco3)C2c2cccc([N+](=O)[O-])c2)nc1C (stereo not given),inactive
11,O=C(O)c1ccccc1NS(=O)(=O)c1ccc(NNC(=S)Nc2ccc(OC(F)F)cc2)c([N+](=O)[O-])c1,inactive
12,O=C(CCN1C(=O)/C(=C/c2ccccc2Cl)SC1=S)Nc1ccccc1C(=O)O,inactive
13,O=C(NN1C(=O)/C(=C/c2ccc(O)c([N+](=O)[O-])c2)SC1=S)c1ccccc1Cl,inactive
14,Cc1ccc(NC(=O)COc2cccc(/C=C3\SC(=S)N(CCC(=O)O)C3=O)c2)cc1Cl,inactive
15,O=C(O)COc1ccccc1/C=N/NC(=O)CSc1nnc(SCc2cccc3ccccc23)s1,inactive
16,COc1ccc(C(=O)Nc2ccc(/C(C)=N/NC(=O)c3ccncc3)cc2)cc1,inactive
17,O=C(Nc1cc(C(=O)Nc2ccccc2C(=O)O)cc(C(=O)Nc2ccccc2C(=O)O)c1)c1ccccc1,inactive
18,CCCOc1ccc(C(=O)NNC(=S)NC(=O)c2cc(-c3ccccc3)nc3ccccc23)cc1,inactive

row,Compound,outcome
1,O=C(CN1C(=O)/C(=C2\SC(=S)N(CCS(=O)(=O)O)C2=O)c2ccccc21)Nc1cccc(Br)c1,inactive
2,O=C1NC(=O)/C(=C/c2ccc(-c3cc(C(=O)O)ccc3Cl)o2)S1,inactive
3,COc1ccc(N=C2S/C(=C\c3ccc(OCC(=O)O)cc3)C(=O)N2CCc2c[nH]c3ccccc23)cc1,inactive
4,COc1cc(/C=C2\C(=N)N3N=C(S(C)(=O)=O)SC3=NC2=O)ccc1OS(=O)(=O)c1ccccc1,inactive
5,COc1cc(/C=N/NC(=O)C(Cc2c[nH]c3ccccc23)NC(=O)OCc2ccccc2)cc([N+](=O)[O-])c1O (stereo not given),inactive
6,O=c1/c(=C\c2cc([N+](=O)[O-])cc([N+](=O)[O-])c2O)sc2nc3ccccc3n12,inactive
7,COc1cc(/C=C2/SC(=S)N(CC(=O)O)C2=O)ccc1OCC(=O)Nc1ccc(C)c(C)c1,inactive
8,CCOC(=O)c1c(N2C(=O)Nc3cc(Cl)c(Cl)cc3N2O)sc2c1CCCCC2,inactive
9,CC(C)CS(=O)(=O)C1=NN2C(=N)/C(=C\c3ccc(OC(=O)c4ccco4)cc3)C(=O)N=C2S1,inactive
10,CCOC(=O)C1=C(C)N=c2s/c(=C\c3ccc(OCC(=O)O)c(OC)c3)c(=O)n2C1c1ccc(OC)cc1 (stereo not given),inactive
11,COc1cc(/C=C2\C(=N)N3N=C(S(C)(=O)=O)SC3=NC2=O)ccc1OC(=O)c1ccco1,inactive
12,COc1cccc(OCCOc2ccc(/C=C3\C(=N)N4N=C(S(C)(=O)=O)SC4=NC3=O)cc2OC)c1,inactive
13,O=C(CCN1C(=O)/C(=C\c2ccccc2F)SC1=S)Nc1ccc(C(=O)O)c(O)c1,inactive
14,Cc1ccccc1N=C1NC(=O)/C(=C/c2cccn2-c2cccc(C(=O)O)c2)S1,inactive
15,O=C(O)c1ccc(Cl)c(S(=O)(=O)Nc2ccccc2C(=O)Nc2ccc(Cl)cc2)c1,inactive
16,O=C(O)c1cc(NC(=O)c2ccc(Br)cc2)cc(NC(=O)c2ccc(Br)cc2)c1,inactive
17,O=C(O)c1cccc(N/N=C/c2cc(Br)cc(Br)c2O)c1,inactive

# Reference: PubChem BioAssay AID2279 (Southern Research Specialized Biocontainment Screening …, 2010)
